Among all 310,000 compounds or so, about 14,000 (4.5%) showed an effect of 50% or more. Effects have a minus sign here. This is one part of a sample in which strong results are shown more often than they occur.
biological target: human ether-à-go-go-related gene (hERG) potassium channel (human, UniProt Q12809); experiment: primary screen, population patch clamp on CHO cells stably expressing hERG; higher = less effect of the substance
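Also: peak tail current of the secondary pulse compared with the same well before compound.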

Sequence of human ether-à-go-go-related gene (hERG) potassium channel (Q12809 whole entry, looked up): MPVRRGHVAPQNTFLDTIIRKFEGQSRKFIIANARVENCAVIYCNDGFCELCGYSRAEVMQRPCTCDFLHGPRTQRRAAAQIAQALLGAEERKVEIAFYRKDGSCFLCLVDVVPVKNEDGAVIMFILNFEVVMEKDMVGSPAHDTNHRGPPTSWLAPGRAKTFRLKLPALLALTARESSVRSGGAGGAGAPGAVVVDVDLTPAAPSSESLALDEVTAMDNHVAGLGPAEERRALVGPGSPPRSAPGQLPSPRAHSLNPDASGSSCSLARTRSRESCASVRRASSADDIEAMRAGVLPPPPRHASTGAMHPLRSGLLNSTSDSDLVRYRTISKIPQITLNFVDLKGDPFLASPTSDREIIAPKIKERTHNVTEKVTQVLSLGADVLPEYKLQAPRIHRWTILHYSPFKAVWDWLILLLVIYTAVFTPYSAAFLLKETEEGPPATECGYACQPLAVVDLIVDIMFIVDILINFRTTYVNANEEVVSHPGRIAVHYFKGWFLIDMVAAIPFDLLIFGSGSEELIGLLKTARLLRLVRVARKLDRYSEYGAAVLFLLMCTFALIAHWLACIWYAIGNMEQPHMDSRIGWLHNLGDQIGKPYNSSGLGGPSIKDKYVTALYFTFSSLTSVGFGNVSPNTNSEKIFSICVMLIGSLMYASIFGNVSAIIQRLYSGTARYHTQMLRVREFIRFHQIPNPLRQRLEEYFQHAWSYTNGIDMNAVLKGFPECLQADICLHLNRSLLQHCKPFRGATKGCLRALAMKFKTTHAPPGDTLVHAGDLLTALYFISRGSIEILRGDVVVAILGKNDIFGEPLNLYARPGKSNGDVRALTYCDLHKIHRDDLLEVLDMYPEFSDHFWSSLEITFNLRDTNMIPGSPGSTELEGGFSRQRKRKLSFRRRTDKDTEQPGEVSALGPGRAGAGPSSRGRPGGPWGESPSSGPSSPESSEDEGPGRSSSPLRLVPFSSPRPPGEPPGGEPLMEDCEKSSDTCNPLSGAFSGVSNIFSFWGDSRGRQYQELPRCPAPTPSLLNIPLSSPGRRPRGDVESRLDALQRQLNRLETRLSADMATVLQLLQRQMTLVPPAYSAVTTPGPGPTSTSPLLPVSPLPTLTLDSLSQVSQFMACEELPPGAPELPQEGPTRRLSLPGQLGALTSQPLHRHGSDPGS

Structure (SMILES)	hERG current change (%, negative = inhibition) at 10uM [%]
O=C1OC(/C=C/c2ccc(Cl)cc2)=NC/1=C/c1ccco1	2.78
CNC(=O)CN(C)S(=O)(=O)c1ccc(OC)c(Cl)c1	6.65
O=C(Nc1ccccc1)c1ccc(NCC2CCCO2)c([N+](=O)[O-])c1 (centres unmarked)	-2.42
COc1cc(CN2CCCCCC2)cc(OC)c1OC.O=C(O)C(=O)O	13.8
COc1ccccc1Cc1noc(COc2cccc(C)c2C)n1	3.03
CC1CN(CCOc2ccc([N+](=O)[O-])cc2)CC(C)O1.O=C(O)C(=O)O (centres unmarked)	-46.2
O=C(NC1CCCC1)C(=O)N(Cc1cccnc1)C(C(=O)NCC1CCCO1)c1ccco1 (centres unmarked)	38.2
O=C(NCCNc1nccc(C(F)(F)F)n1)c1cccs1	-11.3
O=C(Cc1ccccc1)N1CCC(c2nc(-c3ccc(F)cc3)no2)CC1	-50.6
CCOC(=O)C1(Cc2ccccc2Cl)CCN(C(=O)c2cnccn2)CC1	-20.2
Cc1cccc(-c2ncc(CN3CCCC(CO)(Cc4ccccc4C)C3)cn2)c1 (centres unmarked)	-11.4
COc1ccc(C(C(O)C(=O)c2c[nH]c3ccccc23)N2CCN(c3ccccc3)CC2)cc1 (centres unmarked)	-13.8
CN(Cc1nc(-c2ccncc2)no1)S(=O)(=O)c1ccc(Br)cc1	-58.1
CCn1c(N2CCN(S(=O)(=O)CC)CC2)nc2ccccc21	-37.7
CC1CCN(C(=O)c2[nH]cnc2C(=O)N2CCN(C(=O)OC(C)(C)C)CC2)CC1	19
Cc1cc(C)c(C)c(OCCOCCN2CCN(C)CC2)c1	-1.93
OCC1(CC2CCCCO2)CCN(C/C=C/c2ccccc2)CC1 (centres unmarked)	-46
COc1ccc(NS(=O)(=O)c2cc(NC(=O)C3CC3)ccc2N2CCCCC2)cc1	9.99
COc1ccc(CC2(CO)CCN(Cc3cccnc3)CC2)cc1	-40.3
CCSc1nnc(Cn2c(=O)sc3ccccc32)n1-c1ccccc1C	-2.71
COc1cc(/C=N/O)ccc1OCc1ccc(Cl)cc1	19.6

Structure (SMILES)	hERG current change (%, negative = inhibition) at 10uM [%]
CCOC(=O)C1=C(N)N2C(=O)C(C)SC2=C(C(=O)OCC)C1c1cc(OC)c(OC)c(OC)c1 (centres unmarked)	1.27
COC(=O)c1ccc(C23CC4(C2)[C@H](CN(C)[C@@H]4c2ccccc2)C3c2ccc(Cl)nc2)cc1 (some centres unmarked)	-28
CN(Cc1ccccc1)S(=O)(=O)c1ccc(Cl)c(C(=O)NCc2ccc3c(c2)OCO3)c1	5.48
COc1cccc(NC(=O)NC2CCN(CC(=O)Nc3ccccc3[N+](=O)[O-])CC2)c1	-39.4
COc1cc(C(=O)NCC2(N(C)C)CCCCC2)ccc1OCc1ccccc1	-59.7
CCOc1cc(C(=O)NN2CCOCC2)cc(OCC)c1OCC	35.2
CN(CCNC(=O)c1ccc(CS(=O)(=O)c2ccc(Br)cc2)o1)CCc1ccccc1	-77.5
COc1cc(/C=N/NC(=O)C(=O)NCC2CCCO2)cc(Cl)c1O (centres unmarked)	31.8
COc1cc2c(cc1OC)C(C)N(C(=O)Nc1ccc(F)cc1)CC2 (centres unmarked)	10.6
O=C(CN1CCN(c2ccccn2)CC1)Nc1ccc(Br)cc1	-57.7
Cc1nn(S(=O)(=O)c2ccccc2)c(C)c1Sc1ccc([N+](=O)[O-])cc1	-6.26
CN(C)CCNc1c2c(nc3ccccc13)CCC2	-0.291
OCC1(CCc2ccccc2)CCCN(C/C=C/c2ccccc2)C1 (centres unmarked)	-73.5
Cc1ccc(/C=N\NC(=O)Cc2noc3ccccc23)cc1	15.6
CCOc1ccc(S(=O)(=O)NCCC(=O)OC(C)C(=O)N2CCc3ccccc32)cc1 (centres unmarked)	-22.6
Cc1ccc(S(=O)(=O)N2CCOCC2)cc1NC(=O)CSc1nnc(C2CC2)n1C1CC1	-7.36
O=C(COc1ccc(Cl)cc1Cl)Nc1ccc(CN2CCCCC2)cc1	-67.9
CCCCN(CC)C(=O)Cn1cnc2ccc(S(=O)(=O)N3CCC(C)CC3)cc2c1=O	-57
Cc1ccc(-c2nnc(SCC(=O)Nc3nc4c(s3)CCCC4)n2C)cc1	6.99
CCOC(=O)c1ccc(S(=O)(=O)N2CCN(C(C)=O)CC2)cc1	0.122

Reference: publication PMC4336329 (PLoS ONE, 2015)
